A selection: hits, their analogues and other compounds. The true share with any hit is near 1.8%.
CtBP-E1A inh: CtBP/E1A binding inhibition | AlphaScreen GST-E1A/His-CtBP binding, 1536-well; active compounds read low | activity change, % (concentration not given with the values) | hit rate 0.49% among 340,000
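GST-E1A and His-tagged CtBP (125 nM each as 5X stock) were preincubated with pin-transferred compound for 2 h at 37 °C in the dark, then glutathione donor and nickel acceptor beads were added for 1 h before AlphaScreen reading.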
PI5P4K alpha inh: PI5P4K alpha (human) kinase inhibition. PI5P4Kalpha enzyme, ADP-Glo luminescence, 60 min; active compounds read low. max response, %. hit rate 1.2% among 330,000; active means max response of -50% or lower; inconclusive means between -30% and -50%; inactive means -30% or higher; further: value at the top dose of about 77 µM
Target sequence (P48426 whole entry, looked up): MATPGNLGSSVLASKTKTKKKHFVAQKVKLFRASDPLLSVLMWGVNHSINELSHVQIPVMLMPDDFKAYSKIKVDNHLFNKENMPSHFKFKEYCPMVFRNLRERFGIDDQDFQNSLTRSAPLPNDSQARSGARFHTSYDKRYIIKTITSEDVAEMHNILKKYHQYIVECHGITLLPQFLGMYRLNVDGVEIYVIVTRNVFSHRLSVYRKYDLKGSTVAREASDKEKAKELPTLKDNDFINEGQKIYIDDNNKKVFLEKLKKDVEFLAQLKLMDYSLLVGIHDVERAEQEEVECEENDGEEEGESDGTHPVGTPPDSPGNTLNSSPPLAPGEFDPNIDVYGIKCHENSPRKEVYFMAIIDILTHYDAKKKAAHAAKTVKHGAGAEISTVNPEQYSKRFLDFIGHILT
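Quantitative HTS of the MLSMR library against PI5P4Kalpha with substrate. ATP added last at 5 microM final; room temperature, 60 minutes. Remaining ATP depleted, ADP converted and read as luminescence.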
Six1-Eya2 inh: inhibitors of human Six1/Eya2 interaction | AID 651725 | hit rate 0.56% among 360,000 | AlphaScreen GST-Six1/His-Eya2 binding, biochemical; active compounds read low | activity change, % (no concentration beside the values) | Q15475+O00167
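Homogeneous AlphaScreen proximity assay pairing GST-Six1 with His-tagged Eya2 (added as 5X mix: 250 nM and 500 nM) in 50 mM Tris pH 8.0, 300 mM NaCl, 1 mM TCEP. Glutathione donor and nickel acceptor beads; 1 h, 37 °C, dark.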
PI4K2A inh: inhibitors of human PI4K2A; Q9BTU6; purified PI4K2A, ADP-Glo luminescence, 1 h; active compounds read low; activity change, negative = inhibition, % at 76.9 µM; hit rate 0.13% among 420,000; AID 1346378; in the data active means activity change below about -50%; inconclusive means mostly about -30% to -49%;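 further: -100% = wells without enzyme as full effect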
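PI4K2A activity was measured by ADP-Glo luminescence: enzyme (4 ug/mL stock) and phosphatidylinositol (1.2 mM stock) in Tris pH 7.5/MgCl2/EGTA/Triton X-100 buffer were reacted with ATP (300 microM stock) for one hour at ambient temperature.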
pAkt inh: Akt phosphorylation inhibition; hit rate 0.32% among 360,000; activity change, % for hits at 50 µM; Neuro2A IGF-stimulated pAkt S473 HTRF, 20 min; active compounds read low; in the data active means activity change below about -80%; inconclusive means mostly about -51% to -80%
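Neuro2A cells (4,500/well, DMEM with 0.5% FBS) were treated with compound at a single 50 µM final concentration, stimulated with 6 nM IGF for 20 min at 37 °C, and lysed. Phospho-Akt Ser473 was read by HTRF as 665/615 ratio ×10^4.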
* = called active by the depositor; i = inactive; u = inconclusive; x = no result shown; ! = repeats disagree. Unless noted, no stated cut-off is given here; in the data, active means activity change below about -65%; inconclusive means mostly about -30% to -63%; inactive means weaker than that. Unless noted, on the % scale 0 is the no-effect control and ±100 the full control effect.

SMILES	CtBP-E1A inh	PI5P4K alpha inh	Six1-Eya2 inh	PI4K2A inh	pAkt inh
CC1=C(C(=O)OCc2ccccc2)C(c2ccccc2OS(=O)(=O)c2ccc(C)cc2)NC(=O)N1CCCC(=O)O (configuration not stated)	0	-72*	-8	-1	i
COc1cc(C(=O)N2CCN(S(=O)(=O)c3ccc(C)cc3)CC2)ccc1OCc1c(C)noc1C	3	x	-1	4	i
O=C1[C@H]2[C@@H](c3ccc(F)cc3)N3C(=O)N(c4cccc(Br)c4)C(=O)[C@@]3(Cc3ccc(Cl)cc3)[C@H]2C(=O)N1C1CCCCC1	-13	7	1	2	i
CC1=[N+](C)N(c2ccccc2)C(=O)C1N=Cc1ccccc1Cl (configuration not stated)	4	-2	1	4	i
O=c1[nH]c(/C=C\c2ccccc2F)nc(O)c1[N+](=O)[O-]	-10	-72*	4	-20	i
CN(C(=O)c1nc(-c2ccccc2)n(-c2ccccc2)n1)C1CCS(=O)(=O)C1 (configuration not stated)	6	1	-5	-20	i
CCSc1nnc(NC(=O)c2ccccn2)s1	-91*	-21	-94*	u	i
C(=N\Nc1nc2ccccc2s1)/c1ccccn1	-86*	-4	-73*	u	i
Cc1ccc2c3c(cccc13)-c1ccccc1C2=O	13	20	-5	5	i
Cc1ccc(-c2cc(-c3ccccc3Cl)c(C#N)c(N)n2)o1	17	u	10	0	i
C/C(=N/NC(N)=S)c1cc2ccc(O)cc2oc1=O	-6	u	u	0	i
CN(C)/C=C/C1=C([N+](=O)[O-])C(c2cccc([N+](=O)[O-])c2)NC(=O)N1 (configuration not stated)	-8	-83*	-13	-2	i
NS(=O)(=O)c1ccc(NC(=S)Nc2ccc(S(=O)(=O)N3CCCC3)cc2)cc1	-4	3	8	3	i
CCc1nnc(NC(=O)c2cc(Cl)ccn2)s1	-93*	-14	-77*	-9	i
N#Cc1c(-c2ccco2)cc(-c2ccccn2)nc1N	u	-67*	u	-23	i
CCOc1ccccc1Nc1cc2n(c(=O)n1)CCc1cc(OC)c(OC)cc1-2	u	-1	u	1	i
CCOC(=O)c1cc(S(=O)(=O)Nc2ccc(OC(F)(F)F)cc2)[nH]n1	x	x	x	-4	x
COc1ccc(N2C(=O)c3ccccc3C2=O)cc1	0	2	-17	0	i
CC1CCN(S(=O)(=O)c2ccc([N+](=O)[O-])cc2)CC1	-9	2	-10	1	i
CSc1nsc2nc(=O)c(/C=C3\C=Nc4ccccc43)c(N)n12	-26	-56*	-21	-6	i
O=c1c2ccccc2sc2nc(C3CCCCC3)n(Cc3ccco3)c(=O)c12	2	x	-4	0	i
C(=N\Nc1ccccn1)/c1c[nH]c2ccccc12	-8	-2	-6	3	i
COC(=O)COc1ccc(C2Nc3c(Cl)ccc(C(=O)O)c3C3C=CCC32)cc1 (configuration not stated)	-18	-57*	u	-10	i
CC(=O)Nc1cccc(-c2cc(NC=O)c3ncc(-c4ccc(C(C)=O)cc4)n3c2)c1	-11	-51*	-7	-4	i
NNc1ncnc2scc(-c3ccc(Cl)cc3)c12	11	-10	-17	-2	i
SMILES	CtBP-E1A inh	PI5P4K alpha inh	Six1-Eya2 inh	PI4K2A inh	pAkt inh
CCNc1cc2n(c(=O)n1)CCc1cc(OC)c(OC)cc1-2	-5	x	u	-3	i
CSc1ccccc1NC(=O)C1CC(c2ccccc2Cl)=NO1 (configuration not stated)	10	-10	-12	2	i
O=C(CSc1nc(=O)n2cc(Cl)ccc2n1)Nc1ccc2c(c1)OCO2	-4	u	-6	-8	i
CCOc1ccc(C(=O)O/N=C(\N)c2ccccn2)cc1	x	-79*	0	-88*	i
Cc1ccc(CNC(=O)CC2Oc3ccc(Cl)cc3NC2=O)cc1 (configuration not stated)	x	x	x	-2	x
O=C(NCCCn1ccnc1)C(=O)NCC1OCCN1S(=O)(=O)c1ccc(F)cc1 (configuration not stated)	-73*	-2	-77*	0	i
CC[n+]1c(/C=C/C=C/N(C(C)=O)c2ccccc2)sc2cc(OC)ccc21	-10	-54*	u	-13	i
O=C(/C=C\c1ccccc1)Oc1cccc2cccnc12	x	-13	-67*	-10	i
O=C(NNC(=O)C12CC3CC(CC(C3)C1)C2)c1ccccn1	-19	-11	-66*	-2	i
COC(=O)c1sccc1NC(=O)c1cc(-c2ccc(C)cc2C)nc2ccccc12	-1	13	-1	-4	-117%*
S=c1[nH]nc(Nc2cccc3ccccc23)s1	3	-74*	-12	-3	i
CCCC(c1nnnn1C1CCCCC1)N1CCN(c2ncccn2)CC1 (configuration not stated)	6	4	-3	1	i
CCOc1ccc(Nc2cc(C)nc(-n3nc(C)cc3C)n2)cc1	-79*	3	-68*	4	i
CCOc1ccc(C2C(C(=O)c3ccc(C)o3)=C(O)C(=O)N2CCN2CCOCC2)cc1OC (configuration not stated)	5	x	5	1	i
Cc1cc([N+](=O)[O-])cc(/C=N\NC(=O)C2COc3ccccc3O2)c1O (configuration not stated)	-72*	-9	-87*	20	i
CS(=O)(=O)Cc1nc2ccccc2n1CC(=O)Nc1cccc(S(=O)(=O)N2CCCC2)c1	7	-10	9	3	i
CC(C)NC(=S)N/N=C/c1cc(Br)ccc1O	-89*	-18	-82*	1	i
CN(C)c1ccc(C(=C2C=CC(=[N+](C)C)C=C2)c2ccccc2)cc1	x	x	x	-10	x
Nc1ncnc2c1ncn2C1CCCC1	-20	-2	11	-65*	i
CCOc1cc(/C=N/Nc2nn3cnnc3c3ccccc23)ccc1O	-67*	-3	-88*	-16	i
CC(C)n1nc(C(=O)Nc2nc3ccccc3[nH]2)c2ccccc2c1=O	-21	-2	-15	6	i
C/C(=N\NC(=S)Nc1cccc(C)c1)c1ccccc1	u	0	u	4	i
Cc1cccc(Nc2nnc(SC/C(O)=C(\C#N)c3nc4ccccc4[nH]3)s2)c1	-22	-54*	-14	-4	i
